The whole screen tested about 190,000 compounds, of which about 1,900 (1%) were called active.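 Rule for the calls: active = percentage of spot-positive cells more than 3 SD above its plate mean, without a fluorescence outlier flag or 80% toxicity; inconclusive = no clear call, values can overlap the other calls; inactive = the rest.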 The full list was thinned out, with actives kept by preference.

A short description of the experiment: GFP-LC3 puncta formation changes – imaging, high-content, MEF GFP-LC3, primary screen (AID 463193).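 For % cells with GFP-LC3 spots: spot-positive cell cutoff set from DMSO-treated cells.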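 For toxicity: cell loss after 18 h compound exposure.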 The note with it: autophagy, at 10 µM; % cells with GFP-LC3 spots: stronger effect = higher value; toxicity: measured here: cell loss, nuclei count.
In the case of `COc1ccc(C)c(Cn2c(-c3nonc3N)nc3ccccc32)c1`, the % cells with GFP-LC3 spots was 25% (active) and the toxicity was 49.2%.
Regarding `CCn1c(O)c(N=NC(=O)c2cccc(S(=O)(=O)N3CCCCC3)c2)c2ccccc21`, the % cells with GFP-LC3 spots was 17.3% (inactive) and the toxicity amounted to 3.19%.
In the case of `O=C(OCC(=O)N1CCN(C(=O)c2ccco2)CC1)c1ccccc1Cc1ccccc1`, the % cells with GFP-LC3 spots is 7.07% (inactive) and the toxicity was determined as 4.3%.
With `Oc1ccc(-c2csc(Nc3cccnc3)n2)cc1`, the % cells with GFP-LC3 spots was 7.75% (inactive) and the toxicity was -0.924%.
In the same order, the values of `OCC1(CCc2ccccc2)CCN(Cc2ccc3nsnc3c2)CC1` are 0.559% (inactive) and 0.377%.
In the same order, the values of `CC(C)(C)NC(=O)NC(=O)CN1CCC(Cc2ccccc2)CC1` are 8.11% (active) and 52.4%.
For the compound `CCOC(=O)N1CCN(S(=O)(=O)c2ccc(C(=O)Nc3ccc(F)cc3F)cc2)CC1`, the % cells with GFP-LC3 spots is 13.1% (active) and the toxicity was 35.6%.
For the compound `c1ccc(C2c3[nH]c4ccccc4c3CCN2Cc2cccn2-c2cccnc2)nc1` (configuration not stated), the % cells with GFP-LC3 spots is 1.12% (inactive) and the toxicity was -2.12%.
For the compound `COc1cc(CNc2ncn[nH]2)ccc1OCc1ccccc1C`, the % cells with GFP-LC3 spots is 0.305% (inactive) and the toxicity was found to be 8.6%.
For `COc1cccc(CNC(=O)CCC2CCCN(C(=O)c3cc(C)[nH]n3)C2)c1` (configuration not stated) the same measures were 0.272% (inactive) and -19.2%.
For `N=c1c2c(-c3ccccc3)c(-c3ccccc3)oc2ncn1Cc1ccco1` the same measures were 5.09% (inactive) and -0.176%.
For `Cc1cccc(C(=O)N2CCc3c([nH]c4ccccc34)C2CC(C)C)n1` (configuration not stated), the % cells with GFP-LC3 spots was 11% (inactive) and the toxicity came to -2.26%.
Consider `C(=N\N1CCN(c2ccccn2)CC1)/C1=C(N2CCOCC2)C(=C/c2ccccc2)/CC1`, for which the % cells with GFP-LC3 spots is 21.9% (inactive) and the toxicity amounted to 10.4%.
In the same order, the values of `Cn1c(=O)c([N+](=O)[O-])c(Oc2ccccc2)c2ccccc21` are 0.277% (inactive) and -4.02%.
For `CSc1ncnc2sc(C)c(C)c12` the same measures were 10.2% (inactive) and 24.5%.
Consider `COC(=O)NNC1=CC(=O)CC(C)(C)C1`, for which the % cells with GFP-LC3 spots is 0.796% (inactive) and the toxicity came to -6.02%.
For `Cc1c(CN2CCC(CO)(CCOc3ccccc3)CC2)[nH]c2ccc(Cl)cc12` the same measures were 14.1% (inactive) and -12.9%.
For `CCOc1cc(NC(=O)c2ccccn2)c(OCC)cc1NC(=O)c1ccc(OC)cc1`, the % cells with GFP-LC3 spots is 2.17% (inactive) and the toxicity came to 23.7%.
In the same order, the values of `CCCc1nc(NCc2ccc3c(c2)OCO3)c2nnn(Cc3ccccc3Cl)c2n1` are 15.7% (active) and 5%.
As for `CC(C)NC(=O)NCCCCCCS(C)=O` (configuration not stated), the % cells with GFP-LC3 spots was 22.5% (inactive) and the toxicity is 23.6%.
In the same order, the values of `O=C(O)c1cccc(N=NN2CCCCCC2)c1` are 6.85% (inactive) and -1.54%.
On to `Cc1ccccc1CN1C[C@@H]2C[C@@H](c3cn(C)nc3-c3ccccc3)N3CCC[C@@]23C1=O`, for which the % cells with GFP-LC3 spots was 0.136% (inactive) and the toxicity is -5.59%.
As to `N=c1c2c(-c3ccccc3)c(-c3ccccc3)n(Cc3ccccc3)c2ncn1CCCO`, the % cells with GFP-LC3 spots is 32% (active) and the toxicity was 9.38%.
In the same order, the values of `O=C(NC1CCCCC1)C1CCCN(S(=O)(=O)c2ccc(Br)s2)C1` (configuration not stated) are 0.705% (inactive) and 2.95%.
In the same order, the values of `CCOC(=O)Cc1ncccc1C(=O)Nc1ccc(OC)cc1` are 2.71% (inactive) and -9.63%.
`COc1ccc(C2c3c(C)nn(-c4ccccc4)c3NC(=O)N2c2ccccc2)cc1` (configuration not stated): the % cells with GFP-LC3 spots was 11% (inactive) and the toxicity is 17.6%.
As to `CNc1nc2c(C)cccn2c(=O)c1C=Nc1ccc(OC)cc1`, the % cells with GFP-LC3 spots was 16.2% (inactive) and the toxicity was 19.6%.
Turning to `N#Cc1ccsc1NC(=O)CN1CCN(S(=O)(=O)c2cc(Cl)ccc2Cl)CC1`, the % cells with GFP-LC3 spots is 7.41% (inactive) and the toxicity is 41.3%.
For the compound `CCC(=O)c1ccc(OCC(O)CN2CC(C)OC(C)C2)cc1` (configuration not stated), the % cells with GFP-LC3 spots was 5.51% (inactive) and the toxicity came out at -8.47%.
Regarding `CC(Sc1nc2ccccc2c(=O)n1Cc1ccco1)C(=O)c1ccccc1` (configuration not stated), the % cells with GFP-LC3 spots was 11.8% (inactive) and the toxicity was -5.88%.
Take `COc1ccc(NC(=O)CN(C)CC(=O)Nc2cccc(C(F)(F)F)c2)cc1`: the % cells with GFP-LC3 spots was 2.37% (inactive) and the toxicity is 1.34%.
As to `CNc1nccc(-c2ccc(Cl)cc2)c1C#N`, the % cells with GFP-LC3 spots is 0.668% (inactive) and the toxicity is -6.73%.
On to `CCCc1[nH]nc2c1C(c1ccc(Br)s1)C(C#N)=C(N)O2` (configuration not stated), for which the % cells with GFP-LC3 spots is 13.3% (active) and the toxicity came out at 8.15%.
Turning to `Cc1ccc(N2CCN(S(=O)(=O)N(C)C)CC2)cc1Cl`, the % cells with GFP-LC3 spots is 10.8% (inactive) and the toxicity was 7.23%.
For `Oc1c(CN2CCN(c3ccc(F)cc3)CC2)cc(Cl)c2cccnc12`, the % cells with GFP-LC3 spots is 52% (active) and the toxicity is 33.9%.
As to `CC(C)OC(=O)C(C#N)c1nc2ccccc2nc1N1CCN(Cc2ccccc2)CC1` (configuration not stated), the % cells with GFP-LC3 spots was 41.3% (active) and the toxicity is 2.68%.
For the compound `Cc1ccc(-n2cc(CN(C)Cc3nccn3C)c(-c3cccc(C)c3)n2)cc1`, the % cells with GFP-LC3 spots is 1% (inactive) and the toxicity is -0.155%.
In the case of `Cn1c(-c2ccc(F)cc2)cnc1SCC(=O)NNC(=O)Cc1ccccc1`, the % cells with GFP-LC3 spots was 2.62% (inactive) and the toxicity is -10.5%.
Turning to `O=C(N/N=C/c1coc2ccccc2c1=O)c1cc2ccccc2o1`, the % cells with GFP-LC3 spots is 23.9% (inactive) and the toxicity is 5.54%.
On to `CN(c1ccccc1)c1ccc(/C=c2\s/c(=C(/C#N)C(=O)C(C)(C)C)n(Cc3ccco3)c2=O)cc1`, for which the % cells with GFP-LC3 spots is 71.3% (active) and the toxicity is -2.03%.
Consider `COC(=O)c1nc2n(n1)C(c1ccc([N+](=O)[O-])cc1)C(C(=O)Nc1ccc(Cl)cc1)=C(C)N2` (configuration not stated), for which the % cells with GFP-LC3 spots was 5.34% (inactive) and the toxicity came out at -5.39%.

Source of the values: PubChem BioAssay AID463193 (University of Pittsburgh Molecular Library Screening Center, 2010).
